About 79,000 compounds went through this panel and 15% of them were active in at least one assay; those are over-represented in the sample as a whole. The source made the active and inactive calls. No stated cut-off is given here; in the data, active means growth inhibition above about 70%; inactive means the rest.
Legend:
[1] = NCI Yeast Anticancer Drug Screen. Data for the rad52 strain (AID 147);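 further: 0% = growth of vehicle-treated control cultures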; conditions: S. cerevisiae rad52 mutant growth inhibition, stronger effect = higher value
Procedure, shortened: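 Compounds are applied to a genetically defined yeast strain lacking normal DNA damage repair, and inhibition of growth is expressed relative to cultures given vehicle only.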

[2] = NCI Yeast Anticancer Drug Screen. Data for the wt1 strain (AID 149);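 further: 0% = growth of vehicle-treated wt1 cultures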; conditions: S. cerevisiae wt1 strain (SPY 50644) growth inhibition, stronger effect = higher value
Procedure, shortened: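 wt1 strain grown with compound or vehicle; inhibition taken from the growth difference.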

[3] = NCI Yeast Anticancer Drug Screen. Data for the rad50EPP+ strain (AID 151);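 further: 0% = growth of vehicle-treated control cultures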; conditions: S. cerevisiae rad50 mutant strain, stronger effect = higher value
Procedure, shortened: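 Compounds were applied to the rad50EPP+ yeast strain, which bears a defined DNA repair alteration, and growth inhibition was determined relative to vehicle-treated cultures.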

[4] = NCI Yeast Anticancer Drug Screen. Data for the mgt1 strain (AID 153); conditions: S. cerevisiae mgt1 mutant growth inhibition, stronger effect = higher value
Procedure, shortened: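 Strain: mgt1 yeast, one of a set carrying defined DNA damage repair or cell cycle control alterations. Compound-treated growth compared with vehicle.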

[5] = NCI Yeast Anticancer Drug Screen. Data for the rad50 strain (AID 155);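 further: 0% = growth of vehicle-only cultures of the same strain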; conditions: S. cerevisiae rad50 strain growth inhibition, stronger effect = higher value
Procedure, shortened: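 DNA repair mutant yeast, compound exposure, growth read-out; inhibition is taken relative to vehicle.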

[6] = NCI Yeast Anticancer Drug Screen. Data for the mec2-1 strain (AID 157); conditions: S. cerevisiae mec2-1 strain, stronger effect = higher value
Procedure, shortened: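 Strain: mec2-1 (DNA repair/cell cycle alteration). Compound exposure, then growth measured; inhibition expressed relative to vehicle.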

[7] = NCI Yeast Anticancer Drug Screen. Data for the rad14 strain (AID 159);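 further: 0% = growth of vehicle-treated control cultures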; conditions: S. cerevisiae rad14 strain growth inhibition, stronger effect = higher value
Procedure, shortened: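 DNA repair-defective yeast, compound-exposed; % growth inhibition derived by comparison with vehicle-treated controls.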

[8] = NCI Yeast Anticancer Drug Screen. Data for the CLN2oe strain (AID 163);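 further: 0% = growth of vehicle-only control cultures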; conditions: S. cerevisiae CLN2oe strain, stronger effect = higher value
Procedure, shortened: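 Growth of a genetically modified yeast strain is measured after compound exposure and compared with cultures given vehicle alone.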

[9] = NCI Yeast Anticancer Drug Screen. Data for the cln2 rad14 strain (AID 165);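 further: 0% = growth equal to vehicle treated cultures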; conditions: S. cerevisiae cln2 rad14 strain, stronger effect = higher value
Procedure, shortened: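 Compounds are applied to the cln2 rad14 yeast strain, and growth is then compared with that of vehicle-treated cultures to give inhibition.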

[10] = NCI Yeast Anticancer Drug Screen. Data for the bub3 strain (AID 167); conditions: S. cerevisiae bub3 mutant strain, stronger effect = higher value
Procedure, shortened: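 In this screen, a yeast mutant lacking normal mitotic checkpoint function is challenged with compound. Relative growth versus vehicle gives the inhibition value.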

[11] = NCI Yeast Anticancer Drug Screen. Data for the wt2 strain (AID 169);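 further: 0% = growth of vehicle-treated yeast cultures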; conditions: S. cerevisiae wt2 strain growth inhibition, stronger effect = higher value
Procedure, shortened: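 This strain belongs to a panel of yeast strains with defined genetic alterations in DNA damage repair or cell cycle control. Compounds are applied, and growth inhibition is measured against vehicle-treated cultures.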

[12] = NCI Yeast Anticancer Drug Screen. Data for the mlh1 strain (AID 171);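 further: 0% = growth of vehicle-treated control cultures of the same strain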; conditions: S. cerevisiae mlh1 strain growth inhibition, stronger effect = higher value
Procedure, shortened: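 Growth of the mutant yeast strain after compound exposure, expressed as inhibition relative to vehicle-only controls.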

[13] = NCI Yeast Anticancer Drug Screen. Data for the sgs1 strain (AID 173);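 further: 0% = growth of vehicle-only control cultures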; conditions: S. cerevisiae sgs1 mutant, stronger effect = higher value
Procedure, shortened: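 Growth of a yeast strain bearing a defined genetic alteration is measured after compound treatment. Inhibition is expressed relative to vehicle-only controls.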

[14] = NCI Yeast Anticancer Drug Screen. Data for the mlh1 rad18 strain (AID 175); conditions: S. cerevisiae mlh1 rad18 strain growth inhibition, stronger effect = higher value
Procedure, shortened: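 Read-out is yeast growth inhibition, calculated against vehicle-only controls. The compound was applied to a strain engineered with DNA damage repair alterations.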

[15] = NCI Yeast Anticancer Drug Screen. Data for the rad18 strain (AID 177); conditions: S. cerevisiae rad18 mutant growth inhibition, stronger effect = higher value
Procedure, shortened: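 Growth of the mutant yeast strain after compound exposure, normalised to vehicle-only cultures.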

[16] = at 5.0 µM (retest, dose inferred, filed as 0.5)
[17] = at 50.0 µM (retest, dose inferred, filed as 5.0)

Measured: growth inhibition

O=Cc1ccc2c(c1)C(=O)c1ccccc1C2=O
active: [1]; at 33.0 µM 79% | [1]; at 100.0 µM 92% | [3]; at 33.0 µM 73% | [3]; at 100.0 µM 83% | [5]; at 33.0 µM 80% | [5]; at 50.0 µM 77.6% | [5]; at 100.0 µM 91% | [12]; at 100.0 µM 82% | [15]; at 100.0 µM 81%
inactive: [1]; at 1.2 µM 4% | [1]; at 3.7 µM 11% | [1]; at 11.0 µM 33% | [2]; at 1.2 µM 1% | [2]; at 3.7 µM -1% | [2]; at 11.0 µM 7% | [2]; at 33.0 µM 18% | [2]; at 100.0 µM 31% | [3]; at 1.2 µM 0% | [3]; at 3.7 µM 5% | [3]; at 11.0 µM 33% | [4]; at 1.2 µM 0% | [4]; at 3.7 µM 9% | [4]; at 11.0 µM 9% | [4]; at 33.0 µM 33% | [4]; at 100.0 µM 55% | [5]; at 1.2 µM 2% | [5]; at 3.7 µM 16% | [5]; [16] -11% | [5]; at 11.0 µM 44% | [5]; [17] 57% | [6]; at 1.2 µM 0% | [6]; at 3.7 µM 7% | [6]; [16] 6% | [6]; at 11.0 µM 12% | [6]; at 33.0 µM 21% | [6]; [17] 21% | [6]; at 50.0 µM 30.8% | [6]; at 100.0 µM 34% | [7]; at 1.2 µM 0% | [7]; at 3.7 µM -3% | [7]; at 11.0 µM 10% | [7]; at 33.0 µM 23% | [7]; at 100.0 µM 37% | [8]; at 1.2 µM -3% | [8]; at 3.7 µM -1% | [8]; at 11.0 µM 13% | [8]; at 33.0 µM 25% | [8]; at 100.0 µM 22% | [9]; [16] -21% | [9]; [17] 16% | [9]; at 50.0 µM 35.9% | [10]; at 1.2 µM -1% | [10]; at 3.7 µM -7% | [10]; [16] -3% | [10]; at 11.0 µM 8% | [10]; at 33.0 µM 9% | [10]; [17] 8% | [10]; at 50.0 µM 36.6% | [10]; at 100.0 µM 7% | [11]; at 1.2 µM 0% | [11]; at 3.7 µM 4% | [11]; at 11.0 µM 14% | [11]; at 33.0 µM 32% | [11]; at 100.0 µM 51% | [12]; at 1.2 µM 2% | [12]; at 3.7 µM 1% | [12]; at 11.0 µM 10% | [12]; at 33.0 µM 44% | [13]; at 1.2 µM -3% | [13]; at 3.7 µM -3% | [13]; at 11.0 µM 8% | [13]; at 33.0 µM 38% | [13]; at 100.0 µM 56% | [14]; [16] 10% | [14]; [17] 61% | [14]; at 50.0 µM 67.8% | [15]; at 1.2 µM -1% | [15]; at 3.7 µM 0% | [15]; at 11.0 µM 14% | [15]; at 33.0 µM 61%

Source: PubChem BioAssay (NCI)
